A short description of assay [1]: anti-His antibody binders, primary screen, artefact control for SMM control protein annotation, biochemical, small-molecule microarray, 635 nm fluorescence (AID 1128).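 Note: score merges feature fluorescence with signal-to-noise for each printed compound spot.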 The following applies: anti-His Alexa647 antibody binding, higher = more signal.
Assay [2] relates to Human papillomavirus type 1a E7 protein (residues 1-88). In words: HPV1a E7 small-molecule binders, primary screen, biochemical, small-molecule microarray, residues 1-88, 635 nm (AID 1129). The note with it: small-molecule microarray binding, fluorescence 635 nm; higher = more signal.
For assay [3], the target named is Focal adhesion kinase 1 (Homo sapiens) (UniProt Q05397). As to the kind of experiment: small-molecule microarray binders of FAK, primary screen, biochemical, 635/667 nm fluorescence, BSA, DTT (AID 1130).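 Note: composite of spot emission at 667 nm and signal to noise over triplicate slides.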 The note with it: PTK2 binding, 635 nm fluorescence, higher = more signal.
Focal adhesion kinase 1 (Homo sapiens), sequence (Q05397 whole entry, looked up): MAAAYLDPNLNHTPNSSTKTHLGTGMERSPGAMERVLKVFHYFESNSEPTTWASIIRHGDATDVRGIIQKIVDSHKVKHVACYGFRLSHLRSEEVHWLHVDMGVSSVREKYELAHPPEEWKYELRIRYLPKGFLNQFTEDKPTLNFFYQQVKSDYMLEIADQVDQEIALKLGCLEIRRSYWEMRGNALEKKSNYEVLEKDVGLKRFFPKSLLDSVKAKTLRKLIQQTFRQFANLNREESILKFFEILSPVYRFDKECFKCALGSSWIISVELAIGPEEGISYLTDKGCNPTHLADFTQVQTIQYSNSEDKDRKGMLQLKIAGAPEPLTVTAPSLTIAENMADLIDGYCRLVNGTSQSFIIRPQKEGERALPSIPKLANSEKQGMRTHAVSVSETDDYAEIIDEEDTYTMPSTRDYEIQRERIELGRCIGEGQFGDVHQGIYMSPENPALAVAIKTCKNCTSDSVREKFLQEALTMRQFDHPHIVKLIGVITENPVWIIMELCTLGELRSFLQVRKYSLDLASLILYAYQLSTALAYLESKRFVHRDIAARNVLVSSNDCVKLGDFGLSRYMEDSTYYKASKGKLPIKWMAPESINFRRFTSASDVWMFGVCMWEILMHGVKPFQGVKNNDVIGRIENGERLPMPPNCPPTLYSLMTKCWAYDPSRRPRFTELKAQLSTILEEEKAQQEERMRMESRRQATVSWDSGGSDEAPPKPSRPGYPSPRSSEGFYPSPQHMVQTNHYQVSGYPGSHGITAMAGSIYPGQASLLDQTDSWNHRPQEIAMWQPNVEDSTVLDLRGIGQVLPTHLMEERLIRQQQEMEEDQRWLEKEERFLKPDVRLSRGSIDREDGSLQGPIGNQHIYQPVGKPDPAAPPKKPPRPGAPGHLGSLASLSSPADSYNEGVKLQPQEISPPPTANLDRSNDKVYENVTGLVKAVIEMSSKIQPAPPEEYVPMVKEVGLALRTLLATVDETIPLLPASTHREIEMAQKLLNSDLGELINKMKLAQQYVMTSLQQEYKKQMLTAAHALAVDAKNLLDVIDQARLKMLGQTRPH
Assay [4] has as its system Fibrinogen (Alexa647-labelled). In words: fibrinogen binders on compound microarrays, profiling panel, artefact control for SMM control-protein annotation, biochemical, small-molecule microarray, 635/667 nm fluorescence (AID 1131).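 Note: z-score merges 667 nm fluorescence with per-spot signal-to-noise over triplicate slides.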 The following applies: fibrinogen-A647 binding fluorescence, higher = more signal.
The target in assay [5] is Follistatin (Homo sapiens) (UniProt P19883). As to the kind of experiment: follistatin binders on small-molecule microarrays, primary screen, biochemical, small-molecule microarray, 635/667 nm fluorescence (AID 1132). The note with it: FST binding, 635 nm fluorescence, higher = more signal.
Follistatin (Homo sapiens), sequence (P19883 whole entry, looked up): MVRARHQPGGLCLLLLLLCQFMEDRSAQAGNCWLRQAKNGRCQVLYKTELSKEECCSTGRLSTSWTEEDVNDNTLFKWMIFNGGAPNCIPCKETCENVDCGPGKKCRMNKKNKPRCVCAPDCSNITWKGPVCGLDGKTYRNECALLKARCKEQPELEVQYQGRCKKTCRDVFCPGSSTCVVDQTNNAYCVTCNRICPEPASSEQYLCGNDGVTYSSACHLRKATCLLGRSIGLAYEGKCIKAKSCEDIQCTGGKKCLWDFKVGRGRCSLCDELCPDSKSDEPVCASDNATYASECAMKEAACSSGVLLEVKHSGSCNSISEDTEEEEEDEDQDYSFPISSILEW
The target in assay [6] is Fibroblast growth factor 2 (Homo sapiens) (UniProt P09038). In words: FGF2 binders on small-molecule microarrays, primary screen, biochemical, small-molecule microarray, 635/667 nm fluorescence (AID 1133). The note with it: small-molecule microarray binding, FGF2, fluorescence 635/667; higher = more signal.
Fibroblast growth factor 2 (Homo sapiens), sequence (P09038 whole entry, looked up): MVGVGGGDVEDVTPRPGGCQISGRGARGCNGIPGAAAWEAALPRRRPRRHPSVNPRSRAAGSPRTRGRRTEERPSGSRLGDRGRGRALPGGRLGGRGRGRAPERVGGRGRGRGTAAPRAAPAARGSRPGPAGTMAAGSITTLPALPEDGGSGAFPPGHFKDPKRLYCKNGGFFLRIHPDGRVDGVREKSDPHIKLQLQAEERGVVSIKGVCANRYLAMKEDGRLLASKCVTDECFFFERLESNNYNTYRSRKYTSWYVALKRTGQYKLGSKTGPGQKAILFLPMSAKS
Assay [7] is described as follows: mitochondrial membrane potential change in A549 cells, profiling panel, cell-based, JC-1 fluorescence, basal, 24 h, 100 nL (AID 1138).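 Note: A549 lung adenocarcinoma cells under basal conditions with no added stimulus; test concentration not given here.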 The following applies: higher = more signal.
Another assay has as its system Lefty1. As to the kind of experiment: Lefty1 binders on small-molecule microarrays, primary screen, biochemical, small-molecule microarray, 635/667 nm fluorescence (AID 1139). The note with it: small-molecule microarray binding, fluorescence 635/667; higher = more signal.
The test system of assay [8] is wheat germ agglutinin (Triticum aestivum), Alexa647-labelled. As to the kind of experiment: wheat germ agglutinin binders on compound microarrays, profiling panel, artefact control for SMM control-protein annotation, biochemical, small-molecule microarray, 635/667 nm fluorescence (AID 1140).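 Note: score merges 667 nm feature emission with signal to noise over triplicate slides.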 The following applies: WGA-A647 binding, 635 nm fluorescence, higher = more signal.

Assay [9] deals with Luciferin 4-monooxygenase (Photinus pyralis) (UniProt P08659). As to the kind of experiment: firefly luciferase enzyme inhibitors, primary screen, biochemical, luminescence, purified enzyme, 2006 set (AID 1141).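 Note: cell-free assay with purified firefly luciferase at 100 ng per well in PBS; test concentration not given here.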 The note with it: SteadyGlo luminescence, 30 min, higher = more signal, called active from +8 up or from −8 down.
Luciferin 4-monooxygenase (Photinus pyralis), sequence (P08659 whole entry, looked up): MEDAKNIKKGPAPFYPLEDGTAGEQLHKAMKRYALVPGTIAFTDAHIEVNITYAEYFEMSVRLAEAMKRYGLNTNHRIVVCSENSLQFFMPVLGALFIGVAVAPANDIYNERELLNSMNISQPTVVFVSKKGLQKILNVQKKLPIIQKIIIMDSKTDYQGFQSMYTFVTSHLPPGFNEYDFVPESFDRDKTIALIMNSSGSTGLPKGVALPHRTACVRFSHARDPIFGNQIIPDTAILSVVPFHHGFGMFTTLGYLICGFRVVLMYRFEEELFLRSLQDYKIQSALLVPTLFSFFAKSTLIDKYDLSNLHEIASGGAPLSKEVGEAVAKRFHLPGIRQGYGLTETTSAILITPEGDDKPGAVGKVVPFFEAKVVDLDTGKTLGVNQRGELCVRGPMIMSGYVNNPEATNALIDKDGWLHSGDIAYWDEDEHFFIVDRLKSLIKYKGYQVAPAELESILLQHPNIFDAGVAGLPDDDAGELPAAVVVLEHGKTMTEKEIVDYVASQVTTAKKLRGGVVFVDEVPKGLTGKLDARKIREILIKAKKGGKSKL
Assay [10] has as its system Wnt5a (protein binding on small-molecule microarray). As to the kind of experiment: Wnt5a binders on small-molecule microarray, primary screen, biophysical, 635/667 nm fluorescence (AID 1142).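 Note: fluorescence read at 667 nm with signal to noise per printed feature.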 The note with it: 635 nm fluorescence, higher = more signal.
Assay [11] is described as follows: cell viability in Huh7 cells, primary screen, cytotoxicity control for HCV replication inhibitor project, CellTiter-Glo luminescence, basal, 48 h (AID 1143).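 Note: Huh7 hepatoma cells carrying a hepatitis C replication reporter with no stimulus; test concentration not given here.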 The note with it: Huh7 HCV replicon, higher = more signal, called active from +8 up or from −8 down. For orientation: In ATP-based viability assays light output follows the ATP content of the culture.
Assay [12] is described as follows: P. aeruginosa biofilm formation inhibitors, primary screen, PAO1 strain, BacTiter-Glo luminescence, LB-PBS (AID 1144). The following applies: 12 h, higher = more signal.
Assay [13] in a line: CREB reporter modulators without forskolin, primary screen, cell-based, PC12, CRE-LacZ reporter, unstimulated (AID 1145). The note with it: no forskolin, luminescence, 4.5 h, higher = more signal, called active from +8 up or from −8 down.
Assay [14] in a line: CREB reporter modulators under forskolin, primary screen, cell-based, PC12, CRE-LacZ reporter, forskolin-stimulated (AID 1146).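 Note: PC12 cells with 6xCRE LacZ reporter stimulated by forskolin 10 µM; beta-galactosidase reporter signal reflecting CREB driven transcription.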 The following applies: luminescence, 4.5 h, higher = more signal, called active from +8 up or from −8 down.
Assay [15] concerns the target Streptavidin (Streptomyces avidinii) (UniProt P22629). In words: streptavidin binders on small-molecule microarray, primary screen, artefact control for SMM compound annotation, biophysical, 635/667 nm fluorescence (AID 1147).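 Note: signal reflects streptavidin binding to arrayed compounds as a control protein.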 The note with it: streptavidin binding, higher = more signal.
Assay [16] can be described thus: small-molecule binders of probe aInhba, primary screen, biochemical, small-molecule microarray, 635/667 nm fluorescence (AID 1148).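 Note: score merges 667nm spot fluorescence with signal-to-noise for antibody binding to printed compounds.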 The following applies: higher = more signal.
Assay [17] deals with Torsin-1A (Homo sapiens) (UniProt O14656). In words: torsin A binders from cell lysate, primary screen, small-molecule microarray, wild-type, 635/667 nm (AID 1149). The note with it: COS7 hTOR1A-WT lysate, 635 nm fluorescence, higher = more signal.
Torsin-1A (Homo sapiens), sequence (O14656 whole entry, looked up): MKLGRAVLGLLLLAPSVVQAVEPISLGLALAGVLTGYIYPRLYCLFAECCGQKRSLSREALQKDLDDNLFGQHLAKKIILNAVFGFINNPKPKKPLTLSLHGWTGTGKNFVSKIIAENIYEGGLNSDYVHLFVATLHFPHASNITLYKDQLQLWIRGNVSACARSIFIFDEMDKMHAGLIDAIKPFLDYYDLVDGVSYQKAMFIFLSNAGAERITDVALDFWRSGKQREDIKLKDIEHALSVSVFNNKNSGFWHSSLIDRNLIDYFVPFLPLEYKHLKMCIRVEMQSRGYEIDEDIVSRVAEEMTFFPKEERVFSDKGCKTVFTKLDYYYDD
For assay [18] the target is unchanged. As to the kind of experiment: small-molecule binders of mutant TOR1A in lysate, primary screen, cell lysate, small-molecule microarray, COS7 lysate, 635/667 nm fluorescence (AID 1150).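 Note: score pools 667 nm emission and signal to noise measuring lysate protein binding.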 The note with it: COS7 hTOR1A mutant lysate, 635 nm fluorescence, higher = more signal.
Assay [19] deals with Sonic hedgehog protein (Shh). As to the kind of experiment: small-molecule binders of Shh protein, primary screen, biochemical, small-molecule microarray, 635/667 nm fluorescence (AID 1151).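 Note: Shh protein binding to compounds spotted on small-molecule microarray slides; score combines spot fluorescence intensity with signal-to-noise across triplicate slides.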 The note with it: small-molecule microarray binding, 635 nm fluorescence; higher = more signal.

Molecules are shown by their SMILES. The source made the active and inactive calls. Unless noted, the rule behind the calls is not given here.

Streptavidin (Streptomyces avidinii), sequence (P22629 whole entry, looked up): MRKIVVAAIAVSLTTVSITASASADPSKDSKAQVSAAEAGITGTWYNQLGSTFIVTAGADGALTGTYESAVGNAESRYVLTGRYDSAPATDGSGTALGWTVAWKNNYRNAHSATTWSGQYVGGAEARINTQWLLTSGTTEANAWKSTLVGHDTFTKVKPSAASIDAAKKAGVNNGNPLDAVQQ

With `COc1ccc(C(=O)Nc2ccc(CN3C(=O)[C@]4(O[C@H](CC(=O)N5CCC[C@H]5CO)[C@@H]([Si](C)(C)c5ccc(OC)cc5)[C@@H]4C)c4ccccc43)cc2)cc1`, the composite z-score in assay [1] amounted to 1.91; in assay [2], 1.15; in [3], 0.297; in assay [4] it was 0.81; in assay [5], 1.06; in assay [6] it was 1.44. The composite z-score is 0.942 in the assay on Lefty1; 0.601 in assay [8]; 0.156 in [10]; 0.111 in [15]; 0.0785 in assay [16]; 0.585 with Torsin-1A (Homo sapiens) [17]. Besides, the composite z-score with Torsin-1A (Homo sapiens) [18] turned out to be 0.421; in assay [19] it was 2.05. Also, the z-score is 0.195 in assay [7]; -1.08 (inactive) in assay [9]; -4.81 (inactive) in [11]; -0.00818 (inactive) in assay [12]; 2.62 (inactive) in [13]; 0.124 (inactive) in assay [14].
As for `NC(=O)[C@@]1(Cc2ccccc2)N=C(c2ccc(OCCCO)cc2)O[C@H]1c1ccccc1`, the composite z-score in assay [1] was determined as 3.01; in assay [2] it was 0.614; in assay [3] it was 0.0867; in assay [4], 0.648; in assay [5] it was 0.62; in [6], 0.686. Moreover, the composite z-score is -0.846 with Lefty1; 1.3 in assay [8]; 0.677 in assay [10]; 0.924 in assay [15]; 0.196 in [16]; 1.07 with Torsin-1A (Homo sapiens) [17]. For the same compound, the composite z-score is 0.601 with Torsin-1A (Homo sapiens) [18] and -0.558 in assay [19]. The z-score in assay [7] was 0.184; in assay [9] it was -1 (inactive); in assay [11], -1.51 (inactive); in [12], -0.657 (inactive); in assay [13], 1.37 (inactive); in assay [14], -0.382 (inactive).
Consider `CCOc1cc(C(O)C2C=CC3C(=O)N(c4ccccc4)C(=O)C3N2Nc2ccc(C(C)C)cc2)ccc1O` (stereo not given), for which the composite z-score in [1] stood at 1.72; in assay [2], 1.23; in assay [3], 0.543; in [4], 0.963; in assay [5], 1.03; in assay [6] it was 0.0704. Besides, the composite z-score in the assay with Lefty1 was 0.135; in assay [8] it was 1.3; in assay [10] it was 0.12; in [15] it was 0.809; in assay [16] it was -0.0375; in the assay with Torsin-1A (Homo sapiens) [17] it was 0.159. In addition, the composite z-score with Torsin-1A (Homo sapiens) [18] amounted to 0.57; in assay [19] it was 0.323. For the same compound, the z-score is 0.898 in assay [7]; 0.12 (inactive) in assay [9]; -1.15 (inactive) in assay [11]; -0.941 (inactive) in [12]; 1.96 (inactive) in assay [13]; 0.193 (inactive) in assay [14].
Regarding `CC1CC/C=C\[C@H]2OC34C=CCN(Cc5ccccc5)C(=O)[C@H]3N(C(C)CO)C(=O)[C@@H]4C2C(=O)O1` (stereo not given in full), the composite z-score was -0.216 in assay [1]; -0.922 in [2]; -0.286 in assay [3]; -0.696 in [4]; 0.462 in assay [5]; -0.005 in [6]. Further, the composite z-score in the assay with Lefty1 is 1.06; in assay [8], -0.626; in assay [10] it was -0.125; in assay [15], -0.556; in assay [16], -0.0822; in the assay with Torsin-1A (Homo sapiens) [17] it was -0.859. Further, the composite z-score in the assay with Torsin-1A (Homo sapiens) [18] is -0.119; in assay [19], 0.473. Moreover, the z-score is 0.924 in assay [7]; -0.97 (inactive) in assay [9]; 0.0111 (inactive) in assay [11]; 0.647 (inactive) in assay [12]; 1.68 (inactive) in assay [13]; -0.0203 (inactive) in assay [14].
As to `COCC(=C=CC[C@H](O)c1cccc(OCCO)c1)C[C@H](O)c1cc(Cl)cc(Cl)c1O`, the composite z-score in assay [1] was 1.69; in [2], 1.11; in assay [3] it was 0.0607; in assay [4], 0.0479; in assay [5], 1.37; in [6], 1.87. The composite z-score in the assay with Lefty1 is 1.37; in [8], 0.107; in assay [10], 0.556; in assay [15] it was -0.128; in [16], 0.0104; with Torsin-1A (Homo sapiens) [17] it was 1.06. Also, the values for the composite z-score (in the assay with Torsin-1A (Homo sapiens) [18]; in assay [19]) were 0.878 and 1.77, respectively. Moreover, the z-score in assay [7] is 0.324; in [9], -0.709 (inactive); in assay [11], -0.465 (inactive); in assay [12], -0.494 (inactive); in [13], 10 (active); in [14] it was 0.32 (inactive).

For the origin of these results see PubChem BioAssay.
